20 compounds from PubChem BioAssay AID504454 (NMMLSC, 2011) can be followed below.

About 1,400 (0.41%) of roughly 340,000 compounds were called active. Many of the other results were omitted from the sample, so actives are more common in it than they were. Values without a mark were called inactive.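 The calls were made as follows: active = response above a set limit, near 3 SD of response in nonfluorescent compounds (cut at about 42% in these data); inactive = the rest.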

For this assay, the target named is Beta-2 adrenergic receptor (Homo sapiens) (UniProt P07550). In words: beta2AR agonists driving receptor internalization, primary screen, cell-based, FAP fluorogen, flow cytometry (AID 504454). As to conditions: Am2.2-beta2AR cells, active compounds read high, concentration not given here.
Sequence of Beta-2 adrenergic receptor (Homo sapiens) (P07550 whole entry, looked up): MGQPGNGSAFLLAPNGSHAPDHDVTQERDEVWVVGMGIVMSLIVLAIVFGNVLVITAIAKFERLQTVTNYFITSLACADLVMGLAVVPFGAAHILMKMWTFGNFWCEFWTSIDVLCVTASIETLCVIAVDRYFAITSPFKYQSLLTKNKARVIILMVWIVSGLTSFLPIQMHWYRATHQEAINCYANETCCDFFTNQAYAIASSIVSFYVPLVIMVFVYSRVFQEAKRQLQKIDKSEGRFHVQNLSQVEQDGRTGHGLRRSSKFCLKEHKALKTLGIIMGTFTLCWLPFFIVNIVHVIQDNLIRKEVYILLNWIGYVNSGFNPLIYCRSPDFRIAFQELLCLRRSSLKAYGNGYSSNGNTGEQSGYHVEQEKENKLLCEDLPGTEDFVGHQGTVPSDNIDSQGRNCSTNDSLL
As to `O=C(N/N=C/c1c(O)n(C2CC2)c(=S)[nH]c1=O)c1ccccc1Cl`, the response was -2.3%. To `CCN(N=Nc1nonc1OC)c1nonc1OC` belongs -1.92%.

With `C[C@]12CCC3C(CC[C@H]4[C@H](O)[C@H](O)CC[C@]34C)C1CCC2=O` (stereo not given in full), the response was 0.88%. To `Cc1c(Oc2cc(NN3CCCCC3)c([N+](=O)[O-])cc2[N+](=O)[O-])cccc1[N+](=O)[O-]` belongs -2.15%; to `COc1ccc(N2C(=O)/C(=C/c3ccco3)C(=O)NC2=S)cc1`, 11.6%. Under `O=C1NC(=O)N(Cc2ccco2)C(=O)/C1=C\c1ccc(-c2ccc(F)cc2)o1` stands 47.3% (active); under `COc1ccc(C(=O)CC2C(=O)N(C)C(=O)N(C)C2=O)cc1`, 8.45%; under `CCc1ccc(OCC(=O)N2CCN(CC(=O)Nc3ccccc3Cl)CC2)cc1`, 1.84%. On to `O=C(N/N=C/c1c(O)n(Cc2ccccc2)c(=O)[nH]c1=O)c1ccccc1`, for which the response was -4.99%. Regarding `Cc1ccc2c(c1)C1CN(C)CCC1N2C(=O)Cn1nnc(-c2ccccc2F)n1` (stereo not given), the response is 3.52%.

On to `CCC(=O)c1ccc(OCC(=O)N2CCN(CC(=O)Nc3ccc(C)cc3)CC2)cc1`, for which the response was 80.6% (active). Under `O=C1NC(=O)N(CCc2ccc(F)cc2)C(=O)/C1=C/C=C/c1ccccc1` stands 18.2%; under `O=C1NC(=O)C(CCc2ccccn2)(Cc2cccc(Cl)c2Cl)C(=O)N1c1ccc(Br)cc1` (stereo not given), 51.1% (active). To `NC(=O)Nc1cccc(C(F)(F)F)c1` belongs -1.13%. Under `CCC(=O)CC(c1ccc([N+](=O)[O-])cc1)c1c(O)c2ccccc2oc1=O` (stereo not given) stands 8.6%. `CCCC(C)n1[nH]c(=O)c2c1NC(=O)CSC2c1ccc(OC)c(OC)c1` (stereo not given): the response is -2.18%.

Turning to `Cc1ccc(N2C(=O)NC(=O)C(CCc3ccncc3)(Cc3cccc(Cl)c3Cl)C2=O)cc1` (stereo not given), the response was -11.4%. To `Cc1ccc(C(C)C)c(OCC(=O)N2CCN(CC(=O)N3CCOCC3)CC2)c1` belongs 1.49%; to `CN1CCC[C@@H]1CCO[C@](C)(c1ccccc1)c1ccc(Cl)cc1`, 7.46%. Under `O=C(N/N=C/c1c(O)n(C2CC2)c(=S)[nH]c1=O)c1ccccc1` stands 88.2% (active).
